The whole screen tested about 13,000 compounds, of which about 3,200 (25%) showed an effect of 50% or more. The list shows a part of the results.
Tested on: P. falciparum stage V gametocytes
Parameters: BacTiter-Glo ATP luminescence viability of purified stage V gametocytes in 384-well plates, per cent inhibition versus DMSO
Conditions: 48 h, 5 µM; inhibitor

Structure (SMILES) | % Inhibition
COc1ccc(OCC(=O)Nc2cc(-c3nc4ccccc4[nH]3)ccc2Cl)cc1 [TCMDC-125425] | -8.801%
Cc1cc(NC(=O)c2cc(Br)ccc2Cl)n(-c2nc(C)c(C)c(=O)[nH]2)n1 [TCMDC-124938] | 58.54%
O=C(/C=C/c1ccc(Cl)c(Cl)c1)NCCCCCCN1CCN(C(=O)Nc2ccc(OC(F)F)cc2)CC1 [TCMDC-135834] | -53.7%
Cc1ccc(C(=O)Nc2cccc(CN3CCCN(Cc4ccc(O)cc4)CC3)c2)s1 [TCMDC-141858] | 30.58%
COc1c(CNCCCCCCNCc2c(OC)c(OC)c3ccccc3c2OC)c(OC)c2ccccc2c1OC [TCMDC-137837] | 111.1%
CC(C)c1ccc(N2CCN(CCCCNC(=O)c3ccc(NC(=O)c4cc(Cl)cc(Cl)c4)cc3)CC2)cc1 [TCMDC-138232] | -31.61%
CN(C)CCNCc1ccc(-c2ccc3c(Nc4ccc(Oc5ccccc5)cc4)ccnc3c2)o1 [TCMDC-138399] | 96.18%
Cc1cc(NN=CC=Cc2ccccc2)c2ccccc2n1 [TCMDC-142074] | -83.64%
Cc1c(Br)cc2[nH]c(-c3ccc(C(=O)NC4CCN(Cc5ccccc5)CC4)cc3)nc2c1C [TCMDC-140026] | -88.51%
COc1cc(-c2cc(-c3ccc(S(C)(=O)=O)cc3)cnc2N)ccc1O [TCMDC-133343] | 105.4%
O=C(/C=C/c1ccc(Cl)c(Cl)c1)NCCCCN1CCCN(C(=O)Nc2cc(Cl)cc(Cl)c2)CC1 [TCMDC-135929] | -18.98%
N#CN1CC[C@H](CS(=O)(=O)c2cccc(Br)c2)C1 [TCMDC-133806] | 9.818%
COc1cc2nc(N3CCC(CNC(=O)c4ccc(-c5ccc(Cl)cc5)cc4)CC3)nc(N)c2cc1OC [TCMDC-138718] | 145.1%
NC(=O)c1cccc(C(=O)Nc2cccc(-c3cccc(-c4nc5ccccc5[nH]4)c3)c2)c1 [TCMDC-132194] | 0.2723%
Cc1cccc2nc(-c3ccc(-c4cccc(CN5CCC(CO)CC5)c4)s3)[nH]c12.O=C(O)C(F)(F)F [TCMDC-133122] | 24.91%
CC(C)(C)c1ccc(OCC(=O)NC2CCN(c3ccnc4cc(Cl)ccc34)C2)cc1 (stereo not drawn) [TCMDC-133670] | 64.95%
Cc1cc(Nc2nc(Nc3cccc(Cl)c3)nc3ccccc23)n[nH]1 [TCMDC-134695] | 12.71%
CC(Cc1ccc(NC(=O)CCCc2ccccc2)cc1)NCCc1cccc(Cl)c1 (stereo not shown) [TCMDC-139883] | 22.17%
O=C(N[C@@H](CC1CCCCC1)C(=O)NC1CCCc2ccccc21)c1ccc(O)c(-c2cccc(C(F)(F)F)c2)c1 (stereo partly drawn) [TCMDC-140821] | 14.55%
CC(C)C1=CC(=NOS(=O)(=O)c2ccccc2)C=C(C(C)C)C1=O [TCMDC-124172] | -30.75%
Cc1cc(-c2cccc(CNCc3ccc(F)cc3)c2)ccc1S(=O)(=O)NCCN1CCCC1 [TCMDC-132278] | 105%
Cc1cccc2nc(-c3ccc(-c4ccc(CNCc5cnn(-c6ccccc6)n5)cc4)s3)[nH]c12.O=C(O)C(F)(F)F [TCMDC-132967] | 11.48%
FC(F)(F)c1ccc2nc(-c3ccc(-c4ccc(CNCc5ccccc5)cc4)cc3)[nH]c2c1 [TCMDC-132705] | 55.9%
CC(C)C[C@H](NC(=O)OC(C)(C)C)C(=O)Nc1ccc(Cc2ccc(NC(=O)[C@H](CC(C)C)NC(=O)OC(C)(C)C)cc2)cc1 [TCMDC-131866] | -6.979%
Cc1[nH]c2ccccc2c1C(=O)C(C)Sc1nnc(-c2ccccc2Br)[nH]1 (stereo not shown) [TCMDC-125114] | 93.54%
COc1c(C2CCN(CCCCNC(=O)c3noc(-c4ccc(C#N)cc4)n3)CC2)ccc2c1CCCC2 [TCMDC-138814] | 4.753%

Structure (SMILES) | % Inhibition
CS(=O)(=O)NCCCNCc1ccc(-c2ccc(-c3nc4cc(C(F)(F)F)ccc4[nH]3)cc2)cc1.O=C(O)C(F)(F)F [TCMDC-133080] | -31.8%
CC(C)(C)N1CCC(N(Cc2ccc(-c3ccc(C(F)(F)F)cc3)cc2)C(=O)Cn2c(CCc3cccc(F)c3F)cc(=O)c3cccnc32)CC1 [TCMDC-136011] | 120.6%
CCC[C@@H]([C@@H](Cc1ccc(C)s1)C(=O)N[C@@H](CNC(C)=O)C(=O)Nc1nccs1)N(O)C=O [TCMDC-138137] | -97.54%
O=C(Nc1cccc(CN2CCCN(Cc3cccc(O)c3)CC2)c1)c1cc2ccccc2s1 [TCMDC-141875] | -26.68%
Fc1cccc(COc2ccc(Nc3ncnc4sc(C#C[C@H]5CC[C@H](CNCC(F)(F)F)N5)cc34)cc2Cl)c1 [TCMDC-135422] | -57.82%
O=C(O)C(F)(F)F.O=C(O)Cc1ccc(-c2c[nH]c3ncc(-c4cccc5ncccc45)cc23)cc1 [TCMDC-136372] | 46.28%
CCCNC[C@@H](O)[C@H](Cc1ccccc1)NC(=O)c1cc2c3c(c1)c(CC)cn3CCS(=O)(=O)N2C [TCMDC-135863] | 78.77%
CCNc1cc(C(=O)N[C@@H](Cc2ccccc2)[C@H](O)CNC23CCC(CC2)C3)cc(N2CCCCS2(=O)=O)c1 [TCMDC-135371] | 58.44%
FC(F)(F)c1ccc2c(NCCNc3ccnc4cc(C(F)(F)F)ccc34)ccnc2c1 [TCMDC-137881] | -4.365%
CN(c1ccc(NC(=O)Nc2cc(C(C)(C)C)on2)cc1)c1ccnc(NCCN2CCOCC2)n1 [TCMDC-141706] | 2.344%
CCOC(=O)C1=C(C)NC2=C(C(=O)CCC2)C1c1cn(Cc2ccc(Cl)cc2Cl)nc1-c1ccccc1 (stereo not drawn) [TCMDC-125393] | -36.58%
CCc1ccc(-c2nc3cc(NC(=O)c4ccc([N+](=O)[O-])o4)ccc3o2)cc1 [TCMDC-123924] | 1.176%
Oc1ccc2ccccc2c1CNCC1CCCCC1 [TCMDC-137608] | 2.485%
Cn1cncc1C(=O)Nc1ccc(-c2ccc(-c3nc4ccc(C(F)(F)F)cc4[nH]3)cc2)cc1 [TCMDC-137065] | -63.66%
Cc1[nH]c(C)c(-c2ccc(OCc3ccc(OC(F)(F)F)cc3)nc2)c(=O)c1Cl [TCMDC-135271] | 11.85%
CC(C)n1c(CC2CCN(CC3CCN(C(=O)/C=C/c4ccc(Cl)c(Cl)c4)CC3)CC2)nc2ccccc21 [TCMDC-140372] | 82.38%
OCC1CCN(Cc2ccc(-c3cccc(-c4nc5ccc(F)cc5[nH]4)c3)cc2)CC1 [TCMDC-133121] | 70.65%
O=C(Nc1cc(Cl)ccc1O)c1cnn2c(C(F)(F)F)cc(-c3cccs3)nc12 [TCMDC-125807] | -56.02%
COc1cc(OC)cc(C(=O)Nc2nc(-c3ccccn3)cs2)c1 [TCMDC-125345] | 25.53%
c1ccc2c3c([nH]c2c1)C(c1ccc2c(c1)CCO2)N(c1ncnc(N2CCN(CCCN4CCOCC4)CC2)n1)CC3 (stereo not shown) [TCMDC-138517] | 42.57%
NC(=O)c1cnc2cc(-c3ccncc3)cc(Nc3ccc(NC(=O)C4CCCCC4)cc3)c2c1 [TCMDC-135182] | -67.69%
O=C(O)C(F)(F)F.O=C1CCCN1CCCNCc1ccc(-c2cccc(-c3nc4ccccc4[nH]3)c2)cc1 [TCMDC-132549] | -11.63%
Cc1nc(C(=O)N2CCCC[C@H]2CNC(=O)c2ccc(-c3ccc(N4CCCC4=O)cc3C)cc2)c(-c2ccc(F)cc2)s1 [TCMDC-141437] | 4.719%
O=C(N[C@@H](Cc1ccccc1)C(=O)NCc1cccc(C(F)(F)F)c1)c1ccc(O)c(-c2ccc(Cl)c(Cl)c2)c1 [TCMDC-140833] | 12.7%
CCN1CCN(CCCNc2c3ccc(Cl)cc3nc3ccc(OC)cc23)CC1 [TCMDC-137586] | 86.55%
COc1cc(C(=O)Nc2cccc(-c3nc4ccccc4[nH]3)c2)ccc1OC(C)=O [TCMDC-123603] | -70.82%
